Bioassay records: PubChem BioAssay, The Scripps Research Institute Molecular Screening Center
S1P4 agonist = human S1P4 receptor agonism; O95977; activation, % at 4.98 µM; S1P4-expressing cell line, agonist reporter assay; 0.35% of 220,000 active; in the data active means activation above about 11%;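 further: 0% = DMSO vehicle and 100% = reference agonist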
GALR2 blocker = GALR2 (human) receptor antagonism; O43603; GALR2-expressing cells, antagonist mode; inhibition, % at 4 µM; 0.39% of 140,000 active; AID 828; in the data active means inhibition above about 27%;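 further: cells stimulated with galanin 1-16 at roughly its EC80; 0% = agonist challenge control and 100% = basal control without agonist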
Target sequence (O43603 whole entry, looked up): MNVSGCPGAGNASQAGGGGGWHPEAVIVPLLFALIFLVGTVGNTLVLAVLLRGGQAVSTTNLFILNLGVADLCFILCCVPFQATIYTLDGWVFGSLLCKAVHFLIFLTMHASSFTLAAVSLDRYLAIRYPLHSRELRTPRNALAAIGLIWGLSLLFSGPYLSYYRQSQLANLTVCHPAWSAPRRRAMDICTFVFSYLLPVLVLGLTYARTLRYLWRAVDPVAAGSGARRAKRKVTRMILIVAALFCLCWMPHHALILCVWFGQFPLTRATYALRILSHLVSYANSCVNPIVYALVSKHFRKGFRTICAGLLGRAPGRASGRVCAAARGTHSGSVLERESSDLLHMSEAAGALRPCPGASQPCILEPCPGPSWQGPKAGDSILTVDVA
S1P3 antagonist = S1P3 (human) receptor antagonism | Q99500 | CHO S1P3 NFAT-BLA reporter, FRET fluorescence, antagonist mode | inhibition, % at 4.98 µM | 0.27% of 170,000 active | AID 485;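 active means inhibition above the plate cutoff, the mean inhibition of test wells on that plate plus 3 SD, cut at about 28% in these data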;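 further: cells challenged with S1P at its EC80 of 0.8 µM; blue over green emission ratio from cleaved BLA substrate after 4 h stimulation; 0% = S1P-stimulated wells and 100% = unstimulated DMSO-only wells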
S1P4 antag = blocks the human S1P4 receptor. O95977. inhibition, % at 4.98 µM. S1P4-expressing cells, antagonist mode, reporter read-out. 0.26% of 220,000 active; in the data active means inhibition above about 29%;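 further: 0% = wells stimulated with agonist and 100% = vehicle wells without agonist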
GALR2 ag = GALR2 (human) receptor agonism; O43603; GALR2-expressing cells, agonist activation read-out; activation, % (concentration not given with the values); 0.48% of 140,000 active; in the data active means activation above about 5%, passing the limit was not always enough;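 further: 0% = vehicle buffer wells and 100% = reference agonist at full effect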
GALR2 agon conf = confirmation of human galanin receptor 2 (GALR2) agonists; shares compounds with GALR2 ag; GALR2-expressing cells, agonist activation; activation, % at 5.6 µM; 10% of 460 active; in the data active means activation above about 8.4%;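 further: 0% = buffer-only vehicle wells and 100% = full reference agonist response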
BLA activ ctr = activates beta-lactamase reporter in GALR2 agonist counterscreen; 10% of 460 active; CHO NFAT-bla reporter, beta-lactamase FRET activation; shares compounds with GALR2 ag; activation, % at 5.6 µM;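 active means activation above the screen-wide mean activation plus 3 SD, cut at about 8% in these data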;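 further: 0% = DMSO with PBS wells and 100% = thapsigargin positive control wells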
The depositor's hits bear a star; . = no result shown. Sampled rows, rich in hits. Any-hit rate of the full collection: about 1.3%.

SMILES	S1P4 agonist	GALR2 blocker	S1P3 antagonist	S1P4 antag	GALR2 ag	GALR2 agon conf	BLA activ ctr
N=c1oc2ccccc2cc1-c1nc(-c2ccccc2)cs1	3.5	1.5	-6.6	-0.7	19.7*	2.9	5.4
CC1CN(Cc2cc(=O)[nH]c(C(C)C)n2)CC(C)O1 (stereo not drawn)	0.3	-10.6	.	-11.2	45.7*	-0.5	-0.4
CCOC(=O)c1ccc(NC(=S)N2CCSC2c2ccc(OC)cc2)cc1 (stereo not drawn)	0.5	-15.9	11.3	-7.5	1.0	.	.
COC(=O)c1ccccc1NC(=O)Cn1nc2n(C)c3ccccc3n2c(=O)c1=O	-0.2	-1.5	0.9	-22.3	-0.6	.	.
COC(=O)C1=C(N)Oc2cc(C)n(CC3CCCO3)c(=O)c2C1c1ccccc1OC (stereo not drawn)	-0.6	-21.1	-8.0	12.9	-0.5	.	.
CCOC(=O)CSc1nc(N)cc(=O)[nH]1	-1.6	5.0	-27.6	-21.6	-0.5	.	.
Cc1cccc(NC(=O)/C(C#N)=C/c2cn(CC(=O)NCc3ccco3)c3ccccc23)c1	-0.5	-1.9	-0.1	-16.8	30.6*	13.6*	13.4*
O=C(NC(Nc1nc2ccc([N+](=O)[O-])cc2s1)(C(F)(F)F)C(F)(F)F)c1cccnc1	0.6	11.2	3.0	16.7	-0.7	.	.
O=S(=O)(Nc1cccnc1)c1ccc(Cl)cc1	0.5	-0.1	.	-0.2	79.7*	-0.5	-1.4
COC(=O)CNC(=O)c1sc2ncn(CC(=O)Nc3ccc(C)c(Cl)c3)c(=O)c2c1C	-0.9	.	-19.4	0.1	.	.	.
C=CCNC(=O)c1c(N)n(-c2cccc(S(N)(=O)=O)c2)c2nc3ccccc3nc12	2.7	-5.9	-26.4	-1.6	8.3	1.9	5.6
CCC(CC)C(=O)NCCc1ccc(S(N)(=O)=O)cc1	2.6	1.6	.	-7.3	10.1	-0.3	-0.9
CC(=O)Nc1ccc(Nc2ncnc3c2cnn3-c2cccc(C)c2)cc1	-0.3	2.7	32.7	2.7	-1.3	.	.
CC1CCCCN1C(=O)c1cc(Cl)ccc1[N+](=O)[O-] (stereo not drawn)	0.9	2.2	-3.5	-3.1	-1.2	.	.
COC(=O)c1cc(NC(=O)CSc2nncn2C)cc(C(=O)OC)c1	-4.3	-5.2	.	3.0	15.9*	-0.6	-0.8
Cc1c(/C=N/n2cnnc2)c2ccccc2n1C	0.0	1.7	4.5	2.9	11.9*	-1.2	-2.4
O=C(O)CC1(c2ccccc2)C(=O)c2ccccc2C1=O	0.7	20.8	-10.4	-9.9	10.3*	-1.5	-3.0
CCCCNC(=O)c1ccc(Cn2c(=S)[nH]c3c([nH]c4ccc(OC)cc43)c2=O)cc1	4.9	5.4	-1.3	-13.0	10.3*	2.5	0.0
O=C(Nc1ccccc1-c1nc2ccccc2[nH]1)c1sc2ccccc2c1Cl	1.4	-3.8	-12.2	-24.3	0.5	.	.
O=C(NC1CC1)C1CCN(C2CCN(C(=O)CC3=CCCCC3)CC2)CC1	0.6	.	-2.0	-18.8	.	.	.
c1ccc(OCc2noc(CN3CCC(C4CCCCC4)C3)n2)cc1 (stereo not drawn)	-1.2	.	-5.3	-2.2	.	.	.
CCOc1ccc(-c2nnc(NC3=NCCCCC3)o2)cc1	0.8	0.2	.	-1.3	16.6*	-1.0	-1.7
O=C(CSc1nc2c([nH]c3ccccc32)c(=O)n1-c1cccc(Cl)c1)N1CCOCC1	0.0	3.0	7.4	-16.5	13.4*	6.2	1.0
Cc1ccc2c(c1)N(C(=O)c1ccco1)C(C)(C)c1ssc(=S)c1-2	0.3	8.3	.	-1.1	-1.0	.	.
COc1cc(/C=N/NC(=O)c2ccc(COc3cc(C)ccc3C(C)C)cc2)cc(OC)c1O	-1.9	0.1	-9.0	4.9	8.4*	7.6	-1.2
COc1ccc(C2=NOC(C(=O)Nc3cc(Br)ccc3O)C2)cc1OC (stereo not drawn)	-4.2	-3.3	-30.2	-10.3	20.8*	0.0	-2.4
Cc1cc(=O)[nH]c(-n2nc(C)c(Oc3ccccc3O)c2C)n1	1.8	-30.5	-20.8	8.1	32.2*	27.4*	59.8*
O=C(Cc1sc(-c2ccccc2Cl)nc1-c1ccccc1)Nc1ccc(F)cc1	-1.2	-5.6	.	-16.2	-1.5	.	.
C/C=C(/C(=C/C)c1ccc(O)cc1)c1ccc(O)cc1	0.2	3.3	17.7	-3.4	-1.1	.	.
O=C(CSc1nccc(-c2ccc(Br)cc2)n1)NCCc1ccccc1	-0.6	0.3	.	-29.2	1.1	.	.
